Source: PubChem BioAssay (National Center for Advancing Translational Sciences (NCATS))
HCV inhibitor = qHTS Assay for Inhibitors of Hepatitis C Virus (HCV) | Potency, µM (titrated, usually from 41.8 µM), actives largely listed as inhibitors | 340,000 tested, 3.4% active | Huh7.5.1 HCVcc-Cre infection, luciferase reporter, 44 h; active = well fitted inhibition curve with a large enough effect; inconclusive = small, poorly fitted or top-dose-only effect, or another doubt; inactive = no such curve, though single readings can be large or run the other way
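Infectious HCV cell culture screen: compound-treated cells (1,000/well, pre-plated 4 h) are infected with HCVcc-Cre at roughly 0.5 moi and grown 44 h. Infection is quantified by luciferase signal after 15 min substrate incubation at room temperature.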
FMDV inh = High Throughput Screening for Foot and Mouth Disease Virus Antivirals. FMDV antiviral cell-based qHTS. Potency, µM (doses to about 57.9 µM), actives largely listed as inhibitors. 410,000 tested, 1.2% active; calls by dose curve; tested in HEK293T cells; note: read-out not given here; nearly all actives have a fitted effect of over 45% in size
HCMV antiviral = qHTS Assay for inhibitors of the human cytomegalovirus (HCMV); HFF cells, HCMV-luciferase reporter, 72 h; stronger effect = lower value; activity change, negative = inhibition, % at 57.5 µM; 410,000 tested, 4.5% active; AID 1259415, 2018; in the data active = activity change below about -60%; inconclusive = no clear call, values can overlap the other calls; inactive = above about -39%
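Inhibition of viral replication was scored as loss of reporter luminescence in HFFs infected with HCMV-luciferase (MOI 1 PFU/cell) for 72 h; compounds tested at 2 doses, normalized to buffer and Salinomycin controls.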
Lassa entry inh = qHTS for Inhibitors of binding or entry into cells for Lassa Virus. Lassa virus pseudotype entry inhibition, cell reporter. Potency, µM (top dose mostly 37.9 µM), usual class: inhibitors. 300,000 tested, 1.2% active; calls by dose curve; tested in HEK293 cells; note: nearly all actives have a fitted effect of over 50% in size
MARV entry inh = qHTS for inhibitors of binding or entry into cells for Marburg Virus. Potency, µM (highest dose often 37.8 µM), actives largely listed as inhibitors. Marburg virus pseudotyped entry inhibition, cell reporter. 300,000 tested, 1.8% active; calls by dose curve; tested in HEK293 cells
Large screens that a line does not name were inactive. Hits are enriched below; roughly 7.9% of the tested compounds scored in any of these assays.

Cc1ccc(C(=O)Nc2cnc3ccccc3c2)cc1	FMDV inh 3.55µM, HCMV antiviral -81.3, Lassa entry inh 5.01µM, MARV entry inh inconclusive
CCc1cccc(CC)c1N(COC)C(=O)Cn1nnc2ccccc21	none
CCCN=C1N(CC)C[C@@H]2[C@@H]3C(=O)N(Cc4ccccc4)C(=O)[C@@H]3[C@](Cc3ccccc3)(C(=O)OC)N12	none (no result: Lassa entry inh, MARV entry inh)
CCCNC(=O)C1(C)CCCN(C(=O)COc2ccc(Cl)cc2Cl)C1 (configuration not stated)	HCMV antiviral -100.0 (no result: HCV inhibitor, Lassa entry inh, MARV entry inh)
O=C(Nc1nc(-c2ccccc2)c(-c2ccccc2)s1)c1ccc(S(=O)(=O)N(CCCl)CCCl)cc1	Lassa entry inh 5.01µM, MARV entry inh inconclusive
O=C(Nc1ccc(S(=O)(=O)NCc2ccco2)cc1)c1cccc(F)c1	none
COc1ccc(N2CCN(c3cc(C)c4ccc(C)cc4n3)CC2)cc1	FMDV inh inconclusive, HCMV antiviral -64, Lassa entry inh inconclusive, MARV entry inh inconclusive
COc1cc2cc(C(=O)N3CCN(Cc4ccc5c(c4)OCO5)CC3)[nH]c2cc1OC	HCV inhibitor inconclusive, HCMV antiviral -92 (no result: Lassa entry inh, MARV entry inh)
CCC1CN(S(=O)(=O)c2cc(-c3cc(C)no3)ccc2C)c2cc(Cl)ccc2O1 (configuration not stated)	none (no result: HCV inhibitor, MARV entry inh)
O=S(=O)(c1ccc(NC(=S)N2CCOCC2)cc1)N1CCCCC1	none (no result: HCV inhibitor, Lassa entry inh, MARV entry inh)
COc1ccc(-c2sc3ccccc3c2/C=C/c2ccc(OC)c(OC)c2)cc1	none (no result: Lassa entry inh, MARV entry inh)
O=C(CSc1nc(-c2ccco2)cc(C(F)(F)F)n1)Nc1ccc2c(c1)CCC2	HCV inhibitor inconclusive, MARV entry inh inconclusive
COc1ccc(-c2n[nH]c3c2cnc2cc(OC)c(OC)cc23)cc1	none (no result: HCV inhibitor, MARV entry inh)
COc1cc(=O)n2c(c1C(=O)N(C)Cc1ccsc1)CCN(Cc1c(C)nn(C)c1Cl)CC2	none (no result: HCV inhibitor, HCMV antiviral, Lassa entry inh, MARV entry inh)
Cc1ccc(CSc2nc3cccnc3n2Cc2ccc(C(=O)NCc3ccco3)cc2)cc1	none (no result: HCV inhibitor, MARV entry inh)
CCN1CCN(C(c2cccnc2)c2c(NC(=O)c3ccco3)sc(C)c2C)CC1 (configuration not stated)	HCV inhibitor inconclusive (no result: Lassa entry inh, MARV entry inh)
O=C(O)CSc1cc(NS(=O)(=O)c2ccc(Cl)cc2)c2ccccc2c1O	HCV inhibitor inconclusive, FMDV inh inconclusive, HCMV antiviral -92.5, Lassa entry inh inconclusive, MARV entry inh inconclusive
CN(c1ccccc1)S(=O)(=O)c1ccc(NC(=O)c2ccccc2)cc1	HCV inhibitor inconclusive, FMDV inh inconclusive, Lassa entry inh inconclusive
CN(C)CCCNS(=O)(=O)c1ccc(NC2CCCCCC2)c([N+](=O)[O-])c1	HCV inhibitor 5.62µM, HCMV antiviral -69.1, MARV entry inh inconclusive
COc1ccc(CC(=O)Oc2cc(C)ccc2C)cc1	none
O=C(Oc1cccc(/C=N/Nc2nc(N3CCOCC3)nc(N3CCOCC3)n2)c1)c1ccco1	HCV inhibitor 1.1µM, FMDV inh inconclusive, MARV entry inh inconclusive
CCCSc1ccccc1C(=O)N1CCN(C(=O)c2ccco2)CC1	HCMV antiviral -101.1, Lassa entry inh inconclusive
Cc1ccccc1OCC(O)COc1ccccc1C	HCMV antiviral -100, Lassa entry inh inconclusive
C[C@H]1[C@@H](NS(=O)(=O)c2ccc(C#N)cc2)CC[C@@]23CCCN2C(=O)CCC[C@@H]13	none (no result: HCV inhibitor, FMDV inh, Lassa entry inh, MARV entry inh)
O=C(O)C1(S(=O)(=O)c2ccc(Cl)cc2)CCC1	none
COc1ccc2nc(N3CCOCC3)cc(C)c2c1	HCV inhibitor inconclusive, Lassa entry inh inconclusive, MARV entry inh inconclusive (no result: FMDV inh)
Cc1cccc(-c2cccc(NC(=O)C3CCCN(C(=O)c4ocnc4C)C3)c2)c1 (configuration not stated)	HCV inhibitor inconclusive, Lassa entry inh 3.5µM, MARV entry inh inconclusive
Cc1cc(C(=O)Nc2cnc3ccccc3c2)ccc1[N+](=O)[O-]	HCV inhibitor inconclusive, Lassa entry inh inconclusive, MARV entry inh inconclusive
COc1cc(C(=O)NC(c2ccccc2Cl)c2cc(Cl)c3cccnc3c2O)cc(OC)c1OC (configuration not stated)	HCMV antiviral -79.3, Lassa entry inh inconclusive (no result: HCV inhibitor, MARV entry inh)
CC(=O)Nc1c(O)[nH]c2ccccc12	none (no result: FMDV inh)
Cn1nc(C(=O)NCc2ccc(Cl)cc2)c2c1-c1ccccc1S(=O)(=O)C2	HCMV antiviral -82 (no result: MARV entry inh)
CCCNC(=O)C1(C)CCCN(Cc2cccc3ccccc23)C1 (configuration not stated)	none (no result: HCV inhibitor, Lassa entry inh, MARV entry inh)
Cc1cc(C)nc(Sc2ncnc(N)c2[N+](=O)[O-])n1	HCV inhibitor 22µM, FMDV inh 13µM, HCMV antiviral inconclusive, MARV entry inh inconclusive
COc1cccc2sc(N(CCN(C)C)C(=O)/C=C/c3cccs3)nc12	HCV inhibitor inconclusive (no result: Lassa entry inh, MARV entry inh)
CC(C)CN(CCNC(=O)CCN1N=C(c2ccccc2)CCC1=O)CC(C)C	Lassa entry inh inconclusive (no result: HCV inhibitor, MARV entry inh)
CCCCCC1CCC(c2n[nH]c(=S)n2C)CC1 (configuration not stated)	HCMV antiviral -82, Lassa entry inh inconclusive, MARV entry inh inconclusive
Cc1c(CCC(=O)O)c(=O)oc2cc3occ(-c4ccc(Br)cc4)c3cc12	HCMV antiviral -62.1
Clc1ccc(OCc2cc(-c3ccccc3)no2)c(Cl)c1	Lassa entry inh 11.2µM, MARV entry inh 7.08µM
NCCn1cc(-c2cc(Cl)c(N)c(Cl)c2)ncc1=O	none (no result: HCV inhibitor, FMDV inh, Lassa entry inh, MARV entry inh)
CCOC(=O)c1ccc(Nc2nc(=O)c3cccnc3s2)cc1	HCMV antiviral inconclusive, MARV entry inh 2.1µM (no result: HCV inhibitor)
O=S(=O)(NCc1ccncc1)c1ccc(S(=O)(=O)NCC2CCCO2)cc1 (configuration not stated)	HCV inhibitor 13µM, Lassa entry inh inconclusive, MARV entry inh inconclusive (no result: FMDV inh)
O=C(Nc1cccc(-c2nc3ncccc3o2)c1)c1ccc(-c2cccc(Cl)c2Cl)o1	FMDV inh 11µM, HCMV antiviral -92 (no result: HCV inhibitor)
Fc1cccc(-c2oncc2-c2nnnn2-c2ccc(Cl)cc2)c1	HCMV antiviral -66.9
COc1cc(CNC(C)(C)CO)cc(Br)c1OCc1ccc(Cl)cc1	HCV inhibitor 5.01µM, HCMV antiviral inconclusive, Lassa entry inh inconclusive, MARV entry inh inconclusive
COc1ccc(-c2cn3cccnc3n2)cc1NC(=O)c1c(F)cccc1F	Lassa entry inh inconclusive (no result: HCV inhibitor, MARV entry inh)
COc1ccc(CNC(=O)Cn2c(=O)oc3cc(S(=O)(=O)N4CCC(C)CC4)ccc32)cc1	Lassa entry inh inconclusive, MARV entry inh 7.08µM (no result: HCV inhibitor)
O=C(N/N=C/c1ccc([N+](=O)[O-])o1)c1cc2c(ccc3ccccc32)o1	HCV inhibitor inconclusive, HCMV antiviral -72.4 (no result: Lassa entry inh, MARV entry inh)
COc1ccc(CNS(=O)(=O)c2ccc(C3CNC(=O)C3)cc2)cc1 (configuration not stated)	HCV inhibitor 3.16µM (no result: FMDV inh)
Cc1ccc(NS(=O)(=O)c2cccc(C(=O)NCCCN3CCCC3=O)c2)cc1	HCMV antiviral -101, MARV entry inh inconclusive
COc1cccc(C(c2c(NC(=O)c3ccccc3)sc(C)c2C)N2CCN(C)CC2)c1 (configuration not stated)	Lassa entry inh inconclusive, MARV entry inh 20µM
COc1cc2c(c(OC)c1OC)-c1ccc(OC)c(=O)cc1[C@@H](N(C)CC#CCO)CC2	HCMV antiviral inconclusive, Lassa entry inh inconclusive, MARV entry inh inconclusive
